The results in this text go back to PubChem BioAssay AID1224852 (National Center for Advancing Translational Sciences (NCATS), 2016).

Each structure is given as a SMILES string. Inconclusive results are not listed. Values without a mark were called inactive. Calls come from the whole dose curve; as a rule, active = well fitted curve in the direction sought with a large enough effect (not every such curve was filed as active); inconclusive = small, poorly fitted or top-dose-only effect, or effect the other way, or another doubt; inactive = no such curve, though single readings can be large or run the other way.

The assay can be described thus: Cell viability assay for measurement of the protective activity of small molecules against cell death caused by Zika virus infection in human neural progenitor cells (hNPCs).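 Note: 0% = ZIKV-infected cells without compound and 100% = uninfected cells.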 The conditions noted are these: hNPC ZIKV-induced death protection, ATP luminescence, 72 h; series mostly up to 46.1 µM; protection, negative = more death: at the top concentration. The essentials:
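Luminescent ATP content after 72 h ZIKV infection (2 FFU/cell) of hNPCs, compounds added 1 h before virus. Protection expressed as percent inhibition of the infection-induced drop in cell viability.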
As for `CC1(C)OC2=C(C(=O)c3ccccc3C2=O)[C@H](NCc2ccccc2)[C@H]1O`, the “protection, negative = more death” value is -81.5% [at 88.3 µM].
The figure for `Nc1c(S(=O)(=O)O)cc(Nc2ccc(Nc3nc(Cl)nc(Nc4ccc(S(=O)(=O)O)cc4)n3)c(S(=O)(=O)O)c2)c2c1C(=O)c1ccccc1C2=O` is -33.4%.
The figure for `Nc1ccc(-c2ccc3ccccc3n2)cc1` is -48.7%; for `Cc1ccc(O)c(N=Nc2ccccc2)n1` it is -70.1%.
In the case of `CC1(C)Cc2c(sc(NC(=S)NC(=O)c3ccccc3)c2C(=O)O)CO1`, the “protection, negative = more death” value was 2.37%.
As for `CCN1/C(=C/C=C/c2sc3ccccc3[n+]2CC)Sc2ccccc21`, the “protection, negative = more death” value was -80.2% [at 23.8 µM].
With `NC(=O)c1cccc2[nH]c(-c3ccc([C@H]4CCCN4)cc3F)nc12`, the “protection, negative = more death” value was -66.1%.
With `CCOCCOC(=O)/C=C/c1ccc(OC)cc1`, the “protection, negative = more death” value was -28.4%.
The figure for `O=c1[nH]nc(Sc2ncc([N+](=O)[O-])s2)n1-c1ccc2c(c1)OCCO2` is -79.3%.
With `CCCCCNC(=O)N1CCC(CN(Cc2ccc(Cl)cc2)Cc2ccc([N+](=O)[O-])s2)C1` (stereo not drawn), the “protection, negative = more death” value is -69.1%.
The figure for `O=C(Nc1ccc(OC(F)(F)F)cc1)c1sccc1NCc1ccnc2ccccc12` is -51.9%.
As for `O=C1c2ccccc2C(=O)c2c1ccc(O)c2O`, the “protection, negative = more death” value is -21.6%.
The figure for `Cc1cc(O)c2ccccc2c1O` is -83.8%; for `CC(=O)Nc1ccc([C@H](C)C(=O)Nc2ncc(C(C)C)s2)cc1` it is -64.6%; for `O=C(O)Cc1ccc(-c2ccccc2)cc1` it is -0.374%.
The figure for `CCOC1OC(=O)C[C@H]1NC(=O)[C@@H]1CCCN1C(=O)[C@@H](NC(=O)c1ccc(N)c(Cl)c1)C(C)(C)C` (stereo partly drawn) is 3.69%.
The figure for `Cc1ccc(O)c(-n2nc3ccccc3n2)c1` is 8.06%.
Regarding `CC(C)(C)OC(=O)CN(Cc1ccc(Cl)cc1)Cc1ccc([N+](=O)[O-])s1`, the “protection, negative = more death” value was -60.6% [at 88.3 µM].
